The list shows a part of the results. Calls of active or inactive are those of the source.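 How the source made its calls: active means compounds whose fitted half-maximal signal-loss concentration is at most twice their highest valid dose; inconclusive means flat curve with 30 to 70% signal loss, or poor fit; inactive means the rest.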
Assay: cytotoxicity in HepG2 cells, dose response, cytotoxicity control, cell-based, CellTiter-Glo luminescence, cherry-pick, set 4 (AID 743480)
Settings: HepG2 viability, ATP luminescence, 72 h; series mostly up to 26 µM; activity change, negative = cytotoxicity: at the top concentration

Row | Structure (SMILES) | activity change, negative = cytotoxicity
1 | CC[C@H]1OC(=O)[C@H](C)[C@@H](O[C@H]2C[C@@](C)(OC)[C@@H](O)[C@H](C)O2)[C@H](C)[C@@H](O[C@@H]2O[C@H](C)C[C@H](N(C)C)[C@H]2O)[C@](C)(O)C[C@@H](C)[C@@H]2N[C@@H](COCCOC)O[C@H]([C@H]2C)[C@]1(C)O | 23.7 unspecified (inactive)
2 | COc1ccc(Cn2c(-c3ccc(Cl)cc3)c[n+]3ccccc23)cc1 | 9.96 unspecified (inactive)
3 | C=CCNC(=O)c1ccccc1NC(=O)c1ccc(Cl)c(S(=O)(=O)Nc2cccc(C)c2C)c1 | 13 unspecified (inactive)

From PubChem BioAssay AID743480 (Broad Institute, 2014)
